High-throughput results as filed in PubChem BioAssay.
USP17 inh = blocks human USP17 ubiquitin-rhodamine cleavage | 47,000 compounds, 6.5% hits | purified USP17, Ub-rhodamine cleavage fluorescence, 3 h | AID 1645855 | inhibition, % at 50 µM
Target sequence (A8MUK1 whole entry, looked up): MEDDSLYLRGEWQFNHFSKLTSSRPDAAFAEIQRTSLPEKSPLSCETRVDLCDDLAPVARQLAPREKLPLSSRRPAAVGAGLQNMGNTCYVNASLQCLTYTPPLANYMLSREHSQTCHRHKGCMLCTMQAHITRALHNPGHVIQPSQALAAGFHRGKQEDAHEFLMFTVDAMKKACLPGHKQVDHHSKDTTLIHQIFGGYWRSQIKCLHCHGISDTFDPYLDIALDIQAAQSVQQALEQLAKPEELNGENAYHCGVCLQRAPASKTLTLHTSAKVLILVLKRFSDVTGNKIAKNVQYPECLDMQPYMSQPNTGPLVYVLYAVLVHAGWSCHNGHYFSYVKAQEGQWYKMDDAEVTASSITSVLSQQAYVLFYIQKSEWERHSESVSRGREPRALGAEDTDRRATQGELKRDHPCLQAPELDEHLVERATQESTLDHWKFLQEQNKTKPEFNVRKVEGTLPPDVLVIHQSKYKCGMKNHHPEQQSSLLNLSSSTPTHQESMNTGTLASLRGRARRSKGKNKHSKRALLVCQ
USP28 block = human USP28 deubiquitinase inhibition. Q96RU2. purified USP28, Ub-rhodamine cleavage fluorescence, 30 min. inhibition, % at 25 µM. 47,000 compounds, 3% hits. AID 1645857
USP30 inh = inhibitors of human USP30 deubiquitinase | Q70CQ3 | purified USP30, Ub-rhodamine cleavage fluorescence | inhibition, % at 25 µM | 47,000 compounds, 5.3% hits | AID 1645860
OTUD3 block = blocks human OTUD3 ubiquitin-rhodamine cleavage; inhibition, % at 25 µM; 47,000 compounds, 0.7% hits; purified OTUD3, Ub-rhodamine fluorescence, 2 h
* hit, by the source's call. This is a sample that favours compounds with a hit; in the whole collection about 12% have one here. Rule as the data show it: active = inhibition above about 30%; inactive = the rest.

For O=C(CNC(=O)c1ccc2nc(-n3cccc3)sc2c1)NCc1ccco1 the results were USP17 inh -10.8, USP28 block -27.3, USP30 inh -141.8 and OTUD3 block -14.6.
Screening COc1ccc(CCNC(=O)COc2cc(C)c3ccc(OC)cc3n2)cc1 returned USP17 inh 45.6*, USP28 block -5.4, USP30 inh -31.2 and OTUD3 block -7.5.
For COc1ccccc1-c1nc2c3c(ncn2n1)Oc1c(c(C)nn1-c1ccccc1)C3c1cccnc1 (stereo unspecified) the results were USP17 inh 54.2*, USP28 block -4.2, USP30 inh 8.8 and OTUD3 block 2.3.
`O=C(Cn1ccc2ccc(N3CCOCC3)nc21)NCc1ccc(F)cc1F` gave USP17 inh -82.4, USP28 block -110.4, USP30 inh -376.6 and OTUD3 block -100.5.
Cc1nc(Nc2ncccn2)cc(C2CCCN2C(=O)c2cccnc2)n1 (stereo unspecified) was read as USP17 inh 9.6, USP28 block 3.0, USP30 inh 16.6 and OTUD3 block 6.4.
Screening O=C(c1ccco1)N1CCN=C1SCc1ccc([N+](=O)[O-])cc1 returned USP17 inh 42.7*, USP28 block 60.9*, USP30 inh 52.8* and OTUD3 block 12.1.
For CCc1ccc(Nc2cc(C(=O)NC3CCCC3)c3ccccc3n2)cc1 the results were USP17 inh -4.5, USP28 block -9.8, USP30 inh -13.3 and OTUD3 block -4.5.
For Cn1nc(-c2ccccc2)c(COC(=O)c2ccc([N+](=O)[O-])cc2)c1Cl the results were USP17 inh 59.5*, USP28 block -3.2, USP30 inh 11.2 and OTUD3 block 18.1.
Screening Cc1cccc(NC(=O)c2ccn(COc3ccc(F)cc3)n2)n1 returned USP17 inh 17.2, USP28 block 10.1, USP30 inh 3.9 and OTUD3 block 0.1.
For CCn1c(Cn2cccn2)nc2cc(NC(=O)C3CCCCC3)ccc21 the results were USP17 inh -59.6, USP28 block 37.6*, USP30 inh 12.5 and OTUD3 block 7.5.
Screening Cc1ccn(-c2ccc(NC(=O)C3CCCCC3)cc2)n1 returned USP17 inh 57.1*, USP28 block 11.0, USP30 inh 10.2 and OTUD3 block 1.7.
For Cn1c(SCC(=O)Nc2ccc(N3CCOCC3)cc2)nnc1-c1ccco1 the results were USP17 inh 9.4, USP28 block 14.4, USP30 inh 9.5 and OTUD3 block 15.2.
Screening CCOc1ccc(CNc2nc3ccc(C)cc3n3cnnc23)cc1OC returned USP17 inh -0.4, USP28 block 0.1, USP30 inh -0.3 and OTUD3 block -3.3.
For CC(NC(=O)C(=O)c1cn(CC(=O)N2CCCCC2)c2ccccc12)c1ccccc1 (stereo unspecified) the results were USP17 inh -6.1, USP28 block 3.0, USP30 inh 4.2 and OTUD3 block -3.2.
Screening O=C(Oc1cc(O)cc2c1C[C@@H](OC(=O)c1cc(O)c(O)c(O)c1)[C@@H](c1cc(O)c(O)c(O)c1)O2)c1cc(O)c(O)c(O)c1 returned USP17 inh 77.3*, USP28 block 77.8*, USP30 inh 0.1 and OTUD3 block 72.9*.
`O=C1CCSc2ccc(Cl)cc2N1Cc1ccc(Cl)cc1` gave USP17 inh 12.6, USP28 block 41.8*, USP30 inh 29.8 and OTUD3 block 17.4.
CC1(C(=O)NC2CCCC2)Cn2c(nc3ccccc32)C(=O)N1CCc1ccccc1 (stereo unspecified) was read as USP17 inh 9.1, USP28 block 2.2, USP30 inh 35.5* and OTUD3 block 3.2.
Screening Cc1nc(SCc2ccc(C(=O)O)cc2)nc2c1CCCC2 returned USP17 inh 17.2, USP28 block 14.3, USP30 inh 16.7 and OTUD3 block 14.9.
Screening CC1CCN(C(=O)Nc2cccc(C#N)c2)Cc2nc3ccccc3n21 (stereo unspecified) returned USP17 inh 1.8, USP28 block 7.4, USP30 inh 4.7 and OTUD3 block 6.6.
`O=C(Nc1cccc(F)c1)c1ccc(N2CCCCS2(=O)=O)cc1Cl` gave USP17 inh 21.9, USP28 block 33.3*, USP30 inh 0.0 and OTUD3 block 12.0.
Cc1noc(C2CN(C(=O)/C=C/c3ccc4c(c3)OCO4)C2)n1 was read as USP17 inh 5.2, USP28 block 10.7, USP30 inh 32.6* and OTUD3 block 9.0.
Screening O=C(COc1nc2ccccc2nc1N1CCOCC1)Nc1ccc(F)cc1 returned USP17 inh 20.9, USP28 block 7.0, USP30 inh 38.4* and OTUD3 block 15.7.
For O=C(CC(NCc1ccco1)C(=O)O)Nc1cccc(Cl)c1Cl (stereo unspecified) the results were USP17 inh 7.9, USP28 block 5.3, USP30 inh 31.9* and OTUD3 block 6.0.
Cc1sc(NC(=O)CN2CCCCCC2)nc1-c1ccc2c(c1)CCN2C(=O)C1CCCCC1 was read as USP28 block 5.5, USP30 inh 20.0 and OTUD3 block 9.5.
`Cc1cccc(C(=O)N2CCC[C@@H](Cn3nnc4c(=O)[nH]c(C)nc43)C2)c1` gave USP17 inh -23.0, USP28 block -16.4, USP30 inh 0.0 and OTUD3 block 0.3.
Cc1cc(NC(=O)C2CCCN(S(=O)(=O)N3CCCCCC3)C2)no1 (stereo unspecified) was read as USP17 inh -2.3, USP28 block -8.9, USP30 inh -7.5 and OTUD3 block -7.8.
`CN1C[C@H]2C3(CCN(C(=O)c4ccccc4)CC3)CC[C@@]2(C(=O)N(C)C)C1` gave USP17 inh -7.0, USP28 block 7.8, USP30 inh 23.9 and OTUD3 block 6.5.
CCc1nc2c(NC(=O)Nc3cccc(C(=O)OC)c3)cccn2n1 was read as USP17 inh 4.2, USP28 block 50.2*, USP30 inh -2.7 and OTUD3 block -1.1.
`CC(CNC(=O)c1nc(-c2ccc3c(c2)OCC(=O)N3C)no1)c1ccccc1` (stereo unspecified) gave USP17 inh 3.4, USP28 block 38.7*, USP30 inh 28.9 and OTUD3 block 10.5.
For O=C(Nc1ccccc1)Nc1cnc2ccc(C(=O)NCc3ccncc3)cn2c1=O the results were USP17 inh 15.9, USP28 block 10.4, USP30 inh 19.0 and OTUD3 block 12.0.
Screening Cc1cc(-c2cnc(N3CCCC3)nc2[C@H]2CCCO2)on1 returned USP17 inh -7.7, USP28 block -6.8, USP30 inh -19.4 and OTUD3 block -7.6.
For CN(C(=O)c1ccc(C(=O)c2ccccc2)cc1)c1nnc(C23CC4CC(CC(C4)C2)C3)s1 the results were USP17 inh 17.7, USP28 block 21.4, USP30 inh 32.8* and OTUD3 block 15.9.
For CC(=O)N[C@@]12CCNC[C@@H]1CN(Cc1cccc(-c3ccc(F)cc3)c1)C2 the results were USP17 inh 9.0, USP28 block 17.9, USP30 inh 14.4 and OTUD3 block 0.1.
Screening Cc1cccc(CNC(=O)c2cccc(-c3cnc(N4CCCC4)nc3)c2)c1 returned USP17 inh -3.3, USP28 block -6.7, USP30 inh 7.0 and OTUD3 block -0.5.
`Nc1c(-c2ccc(Cl)cc2)cnc2cc(-c3ccc(Cl)c(Cl)c3)nn12` gave USP17 inh 41.2*, USP28 block 24.4, USP30 inh 59.6* and OTUD3 block 0.1.
O=C(COc1ccc(F)cc1)Nc1cc(F)c2nc(N3CCOCC3)ccc2c1 was read as USP17 inh 51.3*, USP28 block -1.2, USP30 inh -4.0 and OTUD3 block -13.8.
